For 27 molecules, growth results are on record in PubChem BioAssay (NCI).

What all share (experiment): NCI-60 one-dose screen, 48 h (100 = growth as untreated, 0 = no growth, -100 = all killed)
Holding throughout (conditions): 10 µM unless noted

Assay [1] has as its system NCI-H23 lung.
For assay [2], the system named is NCI-H226 lung.
Assay [3] deals with NCI-H322M lung.
Assay [4] deals with HOP-62 NSCLC.
Assay [5] relates to NCI-H460 lung.
The subject of assay [6] is HOP-92 NSCLC.
Assay [7] deals with NCI-H522 lung.
The subject of assay [8] is A549/ATCC NSCLC.
For assay [9], the system named is 786-0 renal.
Assay [10] concerns COLO 205 colon.

The structures appear in SMILES notation. About 83,000 compounds went through this panel and 20% of them were active in at least one assay; those are over-represented in the sample as a whole.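 Plates (96-well) were seeded with cells, treated with compound at one concentration, and incubated for 48 hours before percent growth was determined.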 Unmarked numbers belong to inactive results. Calls of active or inactive are those of the source. Rule for the calls: active = growth percent below 10; inactive = the rest.

Turning to `O=C1C[C@H](N2C(=O)c3ccccc3S2(=O)=O)C2CO[C@@H]1O2`, the growth in assay [1] is 89.3%; in assay [2], 96.1%; in assay [3], 103%; in assay [4], 92.6%; in assay [5], 103%; in assay [6] it was 98.4%. In addition, the growth in assay [7] was -45.6% (active); in assay [8], 89.1%; in assay [9] it was 96.9%; in assay [10], 64.1%.

Take `C[C@]12C[C@@H](c3ccoc3)OC(=O)[C@@H]1CC[C@]1(C)[C@@H]2CC[C@@H](O)[C@]1(C)O`: the growth was 76.1% in assay [1]; 107% in [2]; 99.2% in [3]; 49.4% in assay [4]; 50.1% in assay [5]; 54.2% in assay [6]. The growth in assay [7] is 55.5%; in assay [8] it was 49.5%; in assay [9], 84%; in assay [10], 40.9%.

Regarding `Cc1cc(-c2nc3ccccc3s2)ccc1NC(=O)COc1ccc(Cl)cc1`, the growth in [1] is 79.7%; in assay [2], 70.6%; in assay [3], 106%; in [4], 89.8%; in [5], 92.8%; in [6], 83.5%. Also, the growth is 87.8% in assay [7], 109% in assay [8], 93.4% in assay [9] and 110% in assay [10].

For `Nc1nc2c(c3ncccc13)C(c1cccc(Br)c1)Cc1ncccc1-2` (stereo not given), the growth in assay [1] was 39.5%; in assay [2], 72%; in assay [3] it was 41.6%; in assay [4] it was 20.3%; in assay [5] it was 10.6%; in assay [6] it was 67.2%. The growth in assay [7] was -12.4% (active); in assay [8], 9.92% (active); in assay [9], 21.3%; in assay [10], -36.1% (active).

Take `CCN(CC)CCCNc1cc(OC)cc2nc3cc(Cl)ccc3nc12`: the growth in assay [1] is -46.7% (active); in [2], -20.8% (active); in assay [3], -0.828% (active); in [4] it was -47.3% (active); in assay [5], -16.2% (active); in assay [6], -9.1% (active). Besides, the growth in assay [7] is -63.2% (active); in assay [8], -52.4% (active); in assay [9], 2.95% (active); in assay [10] it was -99.3% (active).

Take `NS(=O)(=O)N(c1cc(C(F)(F)F)cc(C(F)(F)F)c1)C1CCN(Cc2ccc(F)cc2)CC1`: the growth in [1] is 55.5%; in assay [2] it was 69.3%; in assay [3], 81.7%; in [4], 77.3%; in assay [5], 58.4%; in assay [6], 34.9%. Besides, the growth was 43.2% in assay [7], 66.5% in assay [8], 55.5% in assay [9] and -62.7% (active) in assay [10].

On to `COc1cc(NCCCCN=C(N)NC(N)=NC(C)C)c2ncccc2c1`, for which the growth in [1] is -31.5% (active); in assay [2], 94.3%; in [3], 33.6%; in assay [4], 75.3%; in assay [5], 74.4%; in assay [6], 33.7%. The growth in assay [7] is -6.15% (active); in assay [8] it was 98.9%; in [9], 106%; in [10] it was -18.5% (active).

`COc1cc(/C=C2\CN(C(=O)CCN3CCC(=NO)CC3)C/C(=C\c3cc(OC)c(OC)c(OC)c3)C2=O)cc(OC)c1OC`: the growth is -21.9% (active) in [1]; -6.36% (active) in assay [2]; -89.2% (active) in assay [3]; -47.2% (active) in assay [4]; -64% (active) in assay [5]; -49.2% (active) in assay [6]. Further, the growth in assay [7] is -74.7% (active); in [8] it was 2.51% (active); in assay [9], -38.6% (active); in assay [10], -85.8% (active).

For the molecule `CN(C)CCCC(=O)Nc1ccc(Cn2nnc3c2C(=O)c2nnn(Cc4ccc(NC(=O)CCCN(C)C)cc4)c2C3=O)cc1`, the growth in [1] was 2.08% (active); in [2], 102%; in assay [3], 38.5%; in [4], 83.2%; in assay [5], 31%; in assay [6], 116%. For the same molecule, the growth in assay [7] was 71.8%; in assay [8], 91.9%; in [9], 96.9%; in assay [10] it was -9.75% (active).

On to `CN1CCCCC1CCN1c2ccccc2Sc2ccc(Cl)cc21` (stereo not given), for which the growth in [1] was 77.4%; in assay [2] it was 93.5%; in assay [3] it was 59%; in [4], 84.3%; in assay [5], 71.2%; in [6], 53.3%. The growth in assay [7] is 65.5%; in assay [8], 67.4%; in [9], 61.1%; in assay [10], 58.7%.

Consider `CC1(C)OCC2OC3(C(=O)O)OC(C)(C)OC3C2O1` (stereo not given), for which the growth was 102% in assay [1]; 106% in assay [2]; 93% in assay [3]; 101% in [4]; 110% in [5]; 116% in assay [6]. Moreover, the growth in assay [7] is 84.6%; in assay [8] it was 98.1%; in assay [9] it was 103%; in assay [10], 106%.

`COc1cc(NCCCCCN=C(N)NC(N)=NC(C)C)c2ncccc2c1`: the growth in assay [1] is -37.5% (active); in [2] it was 71.2%; in assay [3], 50.7%; in assay [4], 57%; in assay [5], 55.7%; in assay [6], 32.5%. Besides, the growth was -16.1% (active) in [7], 89.9% in assay [8], 92.3% in assay [9] and -30.3% (active) in assay [10].

As for `C#Cc1nc(Nc2cc(C)[nH]n2)c2ccccc2n1`, the growth was -19.4% (active) in assay [1]; -63.3% (active) in assay [2]; -18.2% (active) in assay [3]; -61.2% (active) in [4]; -36.7% (active) in assay [5]; -46.3% (active) in assay [6]. In addition, the growth in assay [7] is -72.7% (active); in assay [8] it was -35.7% (active); in assay [9] it was -60.7% (active); in [10], -56.6% (active).

On to `CCOC(=O)c1cnc2ccc(Br)cc2c1Nc1cccc(S(=O)(=O)NC)c1`, for which the growth in assay [1] was 84.7%; in assay [2], 90.8%; in [3], 98.3%; in assay [4], 92.3%; in assay [5], 102%; in assay [6], 102%. For the same molecule, the growth was 83.6% in [7], 104% in assay [8], 103% in [9] and 128% in assay [10].

With `Cc1ccc(-c2nc(/C=N/Nc3cc(C)nc4ccc(Br)cc34)c(C)o2)cc1`, the growth in assay [1] was 79.2%; in assay [2], 86.6%; in [3], -36.8% (active); in assay [4], 97.7%; in [5] it was -81% (active); in assay [6], 18.9%. Further, the growth in assay [7] is -67.1% (active); in assay [8] it was -56.1% (active); in assay [9] it was -67% (active); in [10], -68.6% (active).

`OC(c1cc(-c2ccccc2)nc2ccc(Cl)cc12)C1CCCCN1` (stereo not given): the growth in assay [1] was 66.9%; in [2], 71.3%; in [3], 41.8%; in [4], 93.3%; in assay [5], -16.8% (active); in assay [6], 6.52% (active). Besides, the growth was 59.7% in assay [7], 21.7% in assay [8], 66.8% in assay [9] and -60.9% (active) in assay [10].

Consider `NS(=O)(=O)c1ccc(-n2ncc3c(=O)[nH]c(CN4CCN(c5cc6c(cc5F)c(=O)c(C(=O)O)cn6C5CC5)CC4)nc32)cc1`, for which the growth in assay [1] was 87.9%; in assay [2] it was 100%; in assay [3] it was 102%; in [4] it was 113%; in assay [5] it was 101%; in [6] it was 88.4%. The growth in [7] is 91.8%; in assay [8], 104%; in assay [9], 96.1%; in assay [10] it was 114%.

With `Clc1cccc(Nc2nc(Nc3cnc4ccccc4c3)c3[nH]cnc3n2)c1`, the growth in assay [1] is 84.3%; in assay [2], 72.3%; in assay [3], 89.1%; in [4] it was 59.9%; in [5], 61.1%; in assay [6], 7.57% (active). Further, the growth is 61.9% in assay [7], 74.4% in assay [8], 109% in [9] and 79.8% in assay [10].

As for `CC#CC#Cc1cccc(=O)o1`, the growth in assay [1] is 40.4%; in assay [2] it was 74.4%; in assay [3], 50.3%; in assay [4], 110%; in assay [5], 83.5%; in [6], 35.3%. Moreover, the growth in assay [7] was 59.2%; in [8], 104%; in assay [9], 83.5%; in assay [10], 46.8%.

Turning to `COc1ccc(-c2cnoc2-c2cc(OC)c3c(c2)OCCO3)cc1`, the growth in assay [1] is 16.7%; in assay [2] it was 61.8%; in [3], 45%; in assay [4] it was -8.55% (active); in assay [5], 3.25% (active); in assay [6], 31%. Further, the growth is -39.1% (active) in assay [7], 18.6% in assay [8], 8.21% (active) in assay [9] and -58.4% (active) in assay [10].

On to `Cc1nn(-c2nc3ccccc3[nH]2)c2c1C(c1ccc3c(c1)OCO3)CC(=O)N2` (stereo not given), for which the growth in [1] is 4.34% (active); in [2] it was 32%; in assay [3], 65%; in [4] it was 22.1%; in assay [5], -8.19% (active); in assay [6] it was 12.6%. For the same molecule, the growth is 26.7% in [7], 22.8% in assay [8], 32.8% in assay [9] and 83.1% in assay [10].

For `Cc1ccc(N)cc1F`, the growth is 94.6% in [1]; 101% in assay [2]; 101% in assay [3]; 84.1% in [4]; 108% in [5]; 109% in assay [6]. Further, the growth in assay [7] was 88.8%; in assay [8] it was 99.8%; in assay [9] it was 92.9%; in assay [10] it was 168%.

Consider `C/C(Cc1ccc(Cl)cc1)=C(\c1ccc(OCCN2CCCCCC2)cc1)c1ccc(OC(=O)C2CCCCC2)cc1`, for which the growth in assay [1] was 74.8%; in assay [2], 79.2%; in [3], 70.5%; in assay [4], 81.5%; in [5], 34.7%; in [6], 29.1%. The growth in [7] was 64.8%; in assay [8] it was 66.5%; in assay [9], 70%; in assay [10] it was -21.8% (active).

On to `Cc1ccc(Nc2c(C(N)=O)cnc3ccc(-c4csc(N)n4)cc23)cc1`, for which the growth in [1] was 88.3%; in [2] it was 88.3%; in assay [3], 108%; in assay [4] it was 96.4%; in assay [5], 100%; in [6] it was 90.2%. The growth in assay [7] was 101%; in [8], 95.4%; in assay [9], 101%; in [10], 96.3%.

In the case of `O=C(O)c1cccc2c1-c1ccccc1C2=O`, the growth in [1] was 98.4%; in assay [2] it was 91.6%; in [3], 83.9%; in assay [4], 95.3%; in assay [5], 105%; in assay [6] it was 80.8%. Further, the growth in assay [7] is 88.2%; in assay [8], 101%; in assay [9], 102%; in assay [10], 99.8%.

Consider `CCOC(=O)c1c2c(n3ccc(NC(=O)CCN4CCOCC4)cc13)C(=O)c1ncccc1C2=O`, for which the growth in assay [1] was 16.7%; in [2], 78.5%; in assay [3], 14.3%; in assay [4], 39.9%; in assay [5], 11.1%; in [6], 45.1%. The growth in [7] was -20.5% (active); in assay [8], 40.4%; in assay [9] it was 51.8%; in [10], 37.9%.

Consider `O=C([C@@H](COCc1ccccc1)N1C(=O)[C@@H](N2C(=O)OC[C@@H]2c2ccccc2)[C@H]1/C=C/c1ccccc1)N1CCC(CCN2CCCCC2)CC1`, for which the growth in [1] is 87%; in assay [2], 93.8%; in [3], 83.2%; in [4], 77.8%; in assay [5] it was 94.2%; in [6], 76.1%. Moreover, the growth is 57.1% in [7], 75.4% in assay [8], 83.3% in assay [9] and 65.1% in [10].
